Records with an inconclusive call do not appear. Where a call stands in place of a potency, no number is given. The source made the active and inactive calls. The call rests on the fitted dose curve.
Potency means the concentration at half of the fitted maximal effect.

This test in a line: qHTS for Inhibitors of Cell Surface uPA Generation: Wild-type Protective Antigen (WT-PrAg) Counterscreen for Cherry-picked Compounds. Particulars: cells, WT protective antigen toxicity counterscreen; series mostly up to 115 µM.
Regarding `Cc1ccnc(NS(=O)(=O)c2ccc(NC(=O)C3C4C=CC(C4)C3C(=O)O)cc2)n1` (stereo not given), the Potency result was “inactive”.

As to `CCOc1ccc(C(=O)NCC(=O)N2CCN(C/C=C/c3ccccc3)CC2)cc1OCC`, the Potency entry is “inactive”.

Turning to `CCS(=O)(=O)N1CCC(C(=O)NCc2ccc(OC)cc2OC)CC1`, the Potency result was “inactive”.

As to `O=C(O)C(Nc1nc(C(F)(F)F)nc2ccccc12)c1ccccc1` (stereo not given), the Potency result is “inactive”.

Turning to `COc1ccc(OC)c(NC(=O)C2CCCN2C(=O)C2CCC(C)CC2)c1` (stereo not given), the Potency entry is “inactive”.

With `COc1ccc(C(=O)OCC(=O)N(C)C2CCS(=O)(=O)C2)cc1S(=O)(=O)N(C)Cc1ccccc1` (stereo not given), the Potency result was “inactive”.

On to `CC(=O)Oc1ccccc1C(=O)Nc1ccccc1C(=O)N1CCCC1`, for which the Potency entry was “inactive”.

Consider `Cc1ccccc1NC(=O)N1CCN(c2ncccn2)CC1`, for which the Potency entry is “inactive”.

With `COCCOc1ccc(C(F)(F)F)cc1NC(=O)COC(=O)Cc1c[nH]c2ccccc12`, the Potency entry was “inactive”.

Regarding `Cc1ccc(S(=O)(=O)N2CCC(C(=O)OC(C)C(=O)NC3CCCCC3C)CC2)cc1` (stereo not given), the Potency entry is “inactive”.

For the compound `Cc1oc2c(Cl)c(Cl)c(O)c(CN(C)C)c2c1C(=O)c1ccc(Cl)cc1`, the Potency result was “inactive”.

`COc1ccc(C2=NS(=O)(=O)N(C)C(C(=O)NCc3ccccn3)=C2)cc1`: the Potency result was “inactive”.

With `COC(=O)c1ccccc1NC(=O)Nc1nnc(N2CCCCC2C)s1` (stereo not given), the Potency is 58.5 µM (active).

On to `CC1CCCN(S(=O)(=O)c2cccc([N+](=O)[O-])c2)C1` (stereo not given), for which the Potency entry was “inactive”.

As to `Cc1ccc(NC(=S)N2CCN(Cc3ccc4c(c3)OCO4)CC2)c(C)c1`, the Potency result was “inactive”.

For `CCC(=O)N1CCC(NC(=O)Nc2ccc(OC(F)(F)F)cc2)CC1`, the Potency result was “inactive”.

In the case of `Cc1ccc(Nc2nc(Cl)c(C=O)s2)cc1`, the Potency entry was “inactive”.

`NC(=O)CC(NC(=O)Cc1cccc2ccccc12)c1ccc(N2CCN(c3ccc(F)cc3)CC2)c([N+](=O)[O-])c1` (stereo not given): the Potency entry is “inactive”.

On to `CN(CCO)c1ccc(C(C(=O)c2ccccc2)c2ccc(N(C)CCO)cc2)cc1`, for which the Potency entry is “inactive”.

With `CCc1ccc(NCc2nc(-c3ccccc3)no2)cc1`, the Potency entry is “inactive”.

As to `C=CCn1c(=O)c(C(=O)NCCc2ccc(Cl)cc2)c(O)c2cc(OC)c(OC)cc21`, the Potency result was “inactive”.

With `COC(=O)CCNS(=O)(=O)c1ccc2nsnc2c1`, the Potency result is “inactive”.

On to `O=[N+]([O-])c1ccc(SCc2ccncc2)nc1`, for which the Potency entry is “inactive”.

With `Cc1ccc(S(=O)(=O)NNC(=O)c2ccc(F)cc2)cc1`, the Potency entry was “inactive”.

Take `COc1ccc(N2CCN(S(=O)(=O)c3ccc4c(c3)NC(=O)CS4)CC2)cc1`: the Potency entry was “inactive”.

On to `COc1ccccc1CCNC(=O)C(=O)NCC1OCCN1S(=O)(=O)c1ccc(OC)c(OC)c1` (stereo not given), for which the Potency entry is “inactive”.

For `COCCNC(=S)N(CCc1c(C)[nH]c2ccccc12)Cc1ccco1`, the Potency result was “inactive”.

With `COc1ccc2[nH]cc(S(=O)(=O)c3ccc(C(C)C)cc3)c(=O)c2c1`, the Potency entry is “inactive”.

Consider `CCOc1ccc(Cl)cc1/C=N/NC(=O)c1ccccc1`, for which the Potency result is “inactive”.

Turning to `O=c1[nH]c(=O)n(-c2ccc(Cl)cc2)c(O)c1C=Nc1ccc(S(=O)(=O)Nc2nccs2)cc1`, the Potency result is “inactive”.

For the compound `N#CCCN(C(=O)COC(=O)c1ccc2c(c1)NC(=O)CS2)c1ccc2c(c1)OCCO2`, the Potency result was “inactive”.

Take `c1csc(CN2CCOCC2)c1`: the Potency entry is “inactive”.

As for `NS(=O)(=O)c1ccc(CCNC(=O)c2ccc(Cl)s2)cc1`, the Potency result was “inactive”.

On to `O=C(CSc1ccc(Cl)cc1)Nc1ccc(C2SCCS2)cc1`, for which the Potency entry is “inactive”.

Regarding `O=C(CCCC(=O)N1CCN(c2ccccc2F)CC1)c1ccccc1`, the Potency result was “inactive”.

For `COCCn1c(SCC(=O)Nc2ccc(F)cc2)nc2ccccc2c1=O`, the Potency result was “inactive”.

Take `Cn1c(=O)c(=O)n(C)c2cc(S(=O)(=O)CCC(=O)Nc3ccc(F)cc3)ccc21`: the Potency result is “inactive”.

Regarding `CC(=O)Nc1ccc(OS(=O)(=O)c2c(C)cc(C)cc2C)cc1`, the Potency entry is “inactive”.

Turning to `O=C(c1cc(COc2ccc(F)cc2Cl)on1)N1CCCCCC1`, the Potency entry is “inactive”.

Take `CC(=O)n1cc(/C=N/NC(=O)c2ccc([N+](=O)[O-])cc2)c2ccccc21`: the Potency entry is “inactive”.

These data come from PubChem BioAssay AID720518 (National Center for Advancing Translational Sciences (NCATS), 2013).
